# Experimental data: PubChem BioAssay AID1159580 (chemical genetic matrix, 2015)
# Among all 5,500 compounds or so, about 2,000 (36%) were called active. Roughly 18% stayed inconclusive and do not appear here. This is one part of the list. Values without a mark were called inactive. Cut-off read from the data, not from the text of the source: active = normalized growth mostly below about 0.91 (no sharp cut-off); inconclusive = no clear call, values can overlap the other calls; inactive = mostly above about 0.92.
# Experiment: chemical genetic growth profiling, strain panel (AID 1159580);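 note: tested at 20 µM; growth read once vehicle control cultures reached saturation at 30 °C; 1 = growth at the plate median or of vehicle wells; lower values mean less growth of the strain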
# Conditions: growth OD
# [1] = S. cerevisiae deletion strains, locus YDL101C, strain DUN1, stronger effect = lower value
# [2] = S. cerevisiae deletion strains, locus YHR030C, strain SLT2, stronger effect = lower value
structure (smiles),measurement,setting,value
S=C(NNC(=S)NC1CC2C=CC1C2)Nc1ccc(Br)c(Cl)c1 (configuration not stated),normalized growth,"S. cerevisiae deletion strains, locus YAR019C, strain CDC15, stronger effect = lower value",0.981
same,normalized growth,"S. cerevisiae deletion strains, locus YBL105C, strain PKC1, stronger effect = lower value",0.987
same,normalized growth,"S. cerevisiae deletion strains, locus YBR135W, strain CKS1, stronger effect = lower value",0.986
same,normalized growth,"S. cerevisiae deletion strains, locus YBR136W, strain MEC1, stronger effect = lower value",0.976
same,normalized growth,"S. cerevisiae deletion strains, locus YBR160W, strain CDC28, stronger effect = lower value",0.984
same,normalized growth,"S. cerevisiae deletion strains, locus YDL017W, strain CDC7, stronger effect = lower value",0.986
same,normalized growth,"S. cerevisiae deletion strains, locus YDL028C, strain MPS1, stronger effect = lower value",0.979
same,normalized growth,[1],0.989
same,normalized growth,"S. cerevisiae deletion strains, locus YDL108W, strain KIN28, stronger effect = lower value",0.989
same,normalized growth,"S. cerevisiae deletion strains, locus YDL132W, strain cdc53, stronger effect = lower value",0.987
same,normalized growth,"S. cerevisiae deletion strains, locus YDL214C, strain PRR2, stronger effect = lower value",0.948
same,normalized growth,"S. cerevisiae deletion strains, locus YDR052C, strain DBF4, stronger effect = lower value",0.994
same,normalized growth,"S. cerevisiae deletion strains, locus YDR054C, strain cdc34, stronger effect = lower value",0.976
same,normalized growth,"S. cerevisiae deletion strains, locus YDR226W, strain ADK1, stronger effect = lower value",0.982
same,normalized growth,"S. cerevisiae deletion strains, locus YDR477W, strain SNF1, stronger effect = lower value",0.932
same,normalized growth,"S. cerevisiae deletion strains, locus YER123W, strain YCK3, stronger effect = lower value",0.931
same,normalized growth,"S. cerevisiae deletion strains, locus YER133W, strain GLC7, stronger effect = lower value",0.922
same,normalized growth,"S. cerevisiae deletion strains, locus YFL009W, strain cdc4, stronger effect = lower value",0.98
same,normalized growth,"S. cerevisiae deletion strains, locus YFL029C, strain CAK1, stronger effect = lower value",0.982
same,normalized growth,"S. cerevisiae deletion strains, locus YFR003C, strain YPI1, stronger effect = lower value",0.985
same,normalized growth,"S. cerevisiae deletion strains, locus YFR019W, strain FAB1, stronger effect = lower value",0.993
same,normalized growth,"S. cerevisiae deletion strains, locus YFR028C, strain CDC14, stronger effect = lower value",0.986
same,normalized growth,"S. cerevisiae deletion strains, locus YGR040W, strain KSS1, stronger effect = lower value",0.939
same,normalized growth,"S. cerevisiae deletion strains, locus YGR052W, strain FMP48, stronger effect = lower value",0.954
same,normalized growth,"S. cerevisiae deletion strains, locus YGR092W, strain DBF2, stronger effect = lower value",0.922
same,normalized growth,[2],0.889
same,normalized growth,"S. cerevisiae deletion strains, locus YHR079C, strain IRE1, stronger effect = lower value",0.954
same,normalized growth,"S. cerevisiae deletion strains, locus YHR082C, strain KSP1, stronger effect = lower value",1.03
same,normalized growth,"S. cerevisiae deletion strains, locus YHR205W, strain SCH9, stronger effect = lower value",0.972
same,normalized growth,"S. cerevisiae deletion strains, locus YIL147C, strain SLN1, stronger effect = lower value",0.983
same,normalized growth,"S. cerevisiae deletion strains, locus YJL095W, strain BCK1, stronger effect = lower value",0.927
same,normalized growth,"S. cerevisiae deletion strains, locus YJL128C, strain PBS2, stronger effect = lower value",0.943
same,normalized growth,"S. cerevisiae deletion strains, locus YJL157C, strain FAR1, stronger effect = lower value",0.927
same,normalized growth,"S. cerevisiae deletion strains, locus YJR016C, strain ILV3, stronger effect = lower value",0.984
same,normalized growth,"S. cerevisiae deletion strains, locus YJR066W, strain TOR1 (second series), stronger effect = lower value",0.972
same,normalized growth,"S. cerevisiae deletion strains, locus YJR066W, strain TOR1, stronger effect = lower value",1.05
same,normalized growth,"S. cerevisiae deletion strains, locus YKL048C, strain ELM1, stronger effect = lower value",0.982
same,normalized growth,"S. cerevisiae deletion strains, locus YKL067W, strain YNK1, stronger effect = lower value",0.94
same,normalized growth,"S. cerevisiae deletion strains, locus YKL101W, strain HSL1, stronger effect = lower value",0.961
same,normalized growth,"S. cerevisiae deletion strains, locus YKL193C, strain SDS22, stronger effect = lower value",0.975
same,normalized growth,"S. cerevisiae deletion strains, locus YKL203C, strain TOR2, stronger effect = lower value",0.994
same,normalized growth,"S. cerevisiae deletion strains, locus YLR113W, strain HOG1, stronger effect = lower value",0.896
same,normalized growth,"S. cerevisiae deletion strains, locus YLR133W, strain CKI1, stronger effect = lower value",0.959
same,normalized growth,"S. cerevisiae deletion strains, locus YLR403W, strain SFP1, stronger effect = lower value",0.939
same,normalized growth,"S. cerevisiae deletion strains, locus YML070W, strain DAK1, stronger effect = lower value",0.942
same,normalized growth,"S. cerevisiae deletion strains, locus YMR001C, strain CDC5, stronger effect = lower value",0.984
same,normalized growth,"S. cerevisiae deletion strains, locus YMR205C, strain PFK2 (second series), stronger effect = lower value",0.957
same,normalized growth,"S. cerevisiae deletion strains, locus YMR277W, strain FCP1, stronger effect = lower value",0.983
same,normalized growth,"S. cerevisiae deletion strains, locus YNL006W, strain LST8, stronger effect = lower value",0.984
same,normalized growth,"S. cerevisiae deletion strains, locus YNL020C, strain ARK1, stronger effect = lower value",0.952
same,normalized growth,"S. cerevisiae deletion strains, locus YNL161W, strain CBK1, stronger effect = lower value",0.982
same,normalized growth,"S. cerevisiae deletion strains, locus YNL183C, strain NPR1, stronger effect = lower value",1.04
same,normalized growth,"S. cerevisiae deletion strains, locus YNL207W, strain RIO2, stronger effect = lower value",0.977
same,normalized growth,"S. cerevisiae deletion strains, locus YNL222W, strain SSU72, stronger effect = lower value",0.991
same,normalized growth,"S. cerevisiae deletion strains, locus YNL307C, strain MCK1 (second series), stronger effect = lower value",0.956
same,normalized growth,"S. cerevisiae deletion strains, locus YOL078W, strain AVO1, stronger effect = lower value",0.984
same,normalized growth,"S. cerevisiae deletion strains, locus YOL136C, strain PFK27, stronger effect = lower value",0.964
same,normalized growth,"S. cerevisiae deletion strains, locus YOR061W, strain CKA2, stronger effect = lower value",0.947
same,normalized growth,"S. cerevisiae deletion strains, locus YOR119C, strain RIO1, stronger effect = lower value",0.994
same,normalized growth,"S. cerevisiae deletion strains, locus YOR231W, strain MKK1, stronger effect = lower value",0.963
same,normalized growth,"S. cerevisiae deletion strains, locus YOR329C, strain SCD5, stronger effect = lower value",0.993
same,normalized growth,"S. cerevisiae deletion strains, locus YPL031C, strain PHO85, stronger effect = lower value",0.928
same,normalized growth,"S. cerevisiae deletion strains, locus YPL153C, strain RAD53, stronger effect = lower value",0.932
same,normalized growth,"S. cerevisiae deletion strains, locus YPL204W, strain HRR25, stronger effect = lower value",0.939
same,normalized growth,"S. cerevisiae deletion strains, locus YPL209C, strain IPL1, stronger effect = lower value",0.986
same,normalized growth,"S. cerevisiae deletion strains, locus YPL256C, strain CLN2, stronger effect = lower value",0.987
same,normalized growth,"S. cerevisiae deletion strains, locus YPR025C, strain CCL1, stronger effect = lower value",0.987
same,normalized growth,"S. cerevisiae deletion strains, locus YPR106W, strain ISR1, stronger effect = lower value",0.981
same,normalized growth,"S. cerevisiae deletion strains, locus YPR111W, strain DBF20, stronger effect = lower value",0.983
same,normalized growth,"S. cerevisiae deletion strains, strain NNK1, stronger effect = lower value",0.983
same,normalized growth,"S. cerevisiae deletion strains, strain TSCII, stronger effect = lower value",0.985
Cc1cccc(NC(=S)NC2CC3C=CC2C3)c1 (configuration not stated),normalized growth,"S. cerevisiae deletion strains, locus YAL013W, strain DEP1, stronger effect = lower value",0.939
same,normalized growth,"S. cerevisiae deletion strains, locus YBR229C, strain ROT2, stronger effect = lower value",0.998
same,normalized growth,"S. cerevisiae deletion strains, locus YCL061C, strain MRC1, stronger effect = lower value",0.979
same,normalized growth,[1],0.985
same,normalized growth,"S. cerevisiae deletion strains, locus YDL134C, strain PPH21, stronger effect = lower value",0.904 (active)
same,normalized growth,"S. cerevisiae deletion strains, locus YDR150W, strain NUM1, stronger effect = lower value",1.01
same,normalized growth,"S. cerevisiae deletion strains, locus YEL061C, strain CIN8, stronger effect = lower value",0.905 (active)
same,normalized growth,"S. cerevisiae deletion strains, locus YGR078C, strain PAC10, stronger effect = lower value",0.978
same,normalized growth,"S. cerevisiae deletion strains, locus YGR229C, strain SMI1, stronger effect = lower value",0.987
same,normalized growth,[2],0.91
same,normalized growth,"S. cerevisiae deletion strains, locus YHR087W, strain rtc3, stronger effect = lower value",1.02
same,normalized growth,"S. cerevisiae deletion strains, locus YJR043C, strain POL32, stronger effect = lower value",0.926
same,normalized growth,"S. cerevisiae deletion strains, locus YJR075W, strain HOC1, stronger effect = lower value",0.994
same,normalized growth,"S. cerevisiae deletion strains, locus YLR039C, strain RIC1, stronger effect = lower value",0.685 (active)
same,normalized growth,"S. cerevisiae deletion strains, locus YLR058C, strain SHM2 (second series), stronger effect = lower value",0.993
same,normalized growth,"S. cerevisiae deletion strains, locus YLR085C, strain ARP6, stronger effect = lower value",0.435 (active)
same,normalized growth,"S. cerevisiae deletion strains, locus YLR262C, strain YPT6, stronger effect = lower value",0.825
same,normalized growth,"S. cerevisiae deletion strains, locus YML094W, strain GIM5, stronger effect = lower value",0.882
same,normalized growth,"S. cerevisiae deletion strains, locus YMR219W, strain ESC1, stronger effect = lower value",0.984
same,normalized growth,"S. cerevisiae deletion strains, locus YMR263W, strain SAP30, stronger effect = lower value",0.949
same,normalized growth,"S. cerevisiae deletion strains, locus YMR307W, strain GAS1, stronger effect = lower value",0.688
same,normalized growth,"S. cerevisiae deletion strains, locus YNL128W, strain TEP1, stronger effect = lower value",0.977
same,normalized growth,"S. cerevisiae deletion strains, locus YNL153C, strain GIM3, stronger effect = lower value",0.98
same,normalized growth,"S. cerevisiae deletion strains, locus YNL298W, strain CLA4 (second series), stronger effect = lower value",0.85
same,normalized growth,"S. cerevisiae deletion strains, locus YNL322C, strain KRE1, stronger effect = lower value",0.993
same,normalized growth,"S. cerevisiae deletion strains, locus YNR030W, strain Alg12, stronger effect = lower value",0.897
same,normalized growth,"S. cerevisiae deletion strains, locus YOL006C, strain TOP1, stronger effect = lower value",0.182 (active)
same,normalized growth,"S. cerevisiae deletion strains, locus YPL055C, strain LGE1, stronger effect = lower value",0.913
same,normalized growth,"S. cerevisiae deletion strains, locus YPL241C, strain CIN2, stronger effect = lower value",0.91
same,normalized growth,"S. cerevisiae deletion strains, locus YPR135W, strain CTF4, stronger effect = lower value",0.814
same,normalized growth,"S. cerevisiae strains, strain wild type, stronger effect = lower value",0.927
